This is a sample that favours compounds with a hit; in the whole collection about 18% have one here.
TGFb inhibitor = blocks TGF-b signaling; actives 1.2% (n = 410,000); Potency, µM (highest dose often 46.1 µM), without a hit: top-dose activity, negative = inhibition, hits mostly inhibitors; AID 588855; HepG2 CAGA-GFP TGF-b/SMAD3 reporter, GFP fluorescence, 18 h; TGF-beta stimulated, 500 pg/mL final; also: potency is read from the fitted curve at half-maximal effect; % is scaled to controls: 0 for no effect and ±100 for the full control effect; nearly all actives have a fitted effect of over 65% in size
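TGF-beta reporter screen: HEPG2 CAGA-GFP, 1% FBS, 500 pg/mL TGF-beta final, 18 h; per-cell GFP summed per well; curves fitted and categorized by class.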
TDP1 cell CPT = growth inhibition of DT40 Tdp1-/-;hTDP1 cells with camptothecin (screen for TDP1 inhibitors); chicken DT40 Tdp1-/-;hTDP1 cells + 20 nM CPT, ATP luminescence, 48 h; actives 12% (n = 420,000); Potency, µM (highest dose often 46.2 µM), for inactives: top-dose activity change, negative = growth inhibition, usual class: inhibitors; also: potency is read from the fitted curve at half-maximal effect; % is scaled to controls: 0 for no effect and ±100 for the full control effect; nearly all actives have a fitted effect of over 55% in size
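Chicken DT40 Tdp1-/- cells stably complemented with human TDP1 were seeded at 400 cells/well in medium containing 20 nM camptothecin, exposed to pin-transferred compounds, and grown at 37 °C for at least 48 hr. Viability was read as ATP luminescence.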
IL1B secr inh = inhibitors of inflammasome signaling (IL-1 beta secretion) | THP-1 LPS/ATP IL-1B secretion, AlphaLISA, 16 h; hits give low values | activity change, % at 57.5 µM | actives 4.7% (n = 360,000) | AID 743279; in the data active = activity change below about -50%; inconclusive = mostly about -30% to -49%; also: % is scaled to controls: 0 for no effect and ±100 for the full control effect
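Secreted IL-1B measured by AlphaLISA bead assay after 16 h compound exposure of THP-1 cells; compounds (final up to 57.5 uM) added 1 h before LPS (250 ng/mL) and ATP (1.25 mM) stimulation; lower signal means less secretion.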
TDP1 cell noCPT = qHTS for Inhibitors of human tyrosyl-DNA phosphodiesterase 1 (TDP1): qHTS in cells in absence of CPT | DT40 Tdp1-/- hTDP1 cells, no CPT, ATP luminescence, 48 h | Potency, µM (highest dose often 46.2 µM), for inactives: at the highest dose activity change, negative = growth inhibition, hits mostly inhibitors | actives 15% (n = 420,000); also: potency is read from the fitted curve at half-maximal effect; % is scaled to controls: 0 for no effect and ±100 for the full control effect; nearly all actives have a fitted effect of over 55% in size
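No-CPT arm: Tdp1-/-;hTDP1 DT40 cells (400/well) plus compounds, incubated ≥48 hr at 37 °C. Readout CellTiter-Glo luminescence.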
TDP1 block = TDP1 (human) enzyme inhibition. Potency, µM (series often up to 130 µM), for inactives: top-dose activity change, negative = inhibition, actives largely listed as inhibitors. recombinant TDP1, AlphaScreen DNA substrate cleavage. Q9NUW8. actives 0.28% (n = 350,000); also: potency is read from the fitted curve at half-maximal effect; % is scaled to controls: 0 for no effect and ±100 for the full control effect; nearly all actives have a fitted effect of over 40% in size
Target sequence (Q9NUW8 whole entry, looked up): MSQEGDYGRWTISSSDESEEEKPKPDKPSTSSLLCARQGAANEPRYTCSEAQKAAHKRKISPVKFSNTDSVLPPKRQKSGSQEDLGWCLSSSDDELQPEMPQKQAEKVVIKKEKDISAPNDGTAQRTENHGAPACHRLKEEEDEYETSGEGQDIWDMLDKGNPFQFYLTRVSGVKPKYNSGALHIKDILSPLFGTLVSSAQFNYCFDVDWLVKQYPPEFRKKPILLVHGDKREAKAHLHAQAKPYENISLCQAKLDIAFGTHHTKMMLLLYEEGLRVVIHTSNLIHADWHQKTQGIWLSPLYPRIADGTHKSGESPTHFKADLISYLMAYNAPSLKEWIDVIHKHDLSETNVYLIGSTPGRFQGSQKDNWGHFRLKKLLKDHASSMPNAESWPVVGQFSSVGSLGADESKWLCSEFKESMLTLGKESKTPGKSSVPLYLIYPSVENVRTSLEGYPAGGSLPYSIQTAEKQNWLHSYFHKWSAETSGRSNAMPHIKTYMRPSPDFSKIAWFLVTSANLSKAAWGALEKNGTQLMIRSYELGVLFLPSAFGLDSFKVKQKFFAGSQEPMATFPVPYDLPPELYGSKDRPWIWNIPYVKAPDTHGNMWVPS
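Recombinant E. coli-expressed Tdp1 (1 nM) preincubated with compound 15 min at RT, then 5'-biotin/3'-phosphotyrosine-FITC DNA substrate (15 nM) added for 5 min. AlphaScreen beads (10 ug/ml) added, 10 min RT; tyrosine-FITC cleavage read as signal loss.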
HepG2 tox = HepG2 cytotoxicity, counter-screen for TGF-b inhibitors | HepG2 CAGA-GFP viability, ATP luminescence, 18 h | Potency, µM (titrated, usually from 46.1 µM), without a hit: at the top dose activity change, negative = cytotoxicity, actives largely listed as cytotoxic | actives 0.76% (n = 410,000); also: potency is read from the fitted curve at half-maximal effect
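HepG2 CAGA-GFP cells (1000/well, DMEM with 1% FBS) received compound, then TGF-beta at 500 pg/mL final, and were incubated 18 hours at 37 degrees C. Viability was read by CellTiter-Glo luminescence. Media-only wells were set as complete cell-killing and DMSO as no toxicity.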
The depositor's hits bear a star; ? = inconclusive; . = no result given; [ ] = dose if it differs, or a comment. Unless noted, calls follow the shape of the dose curve; as a rule, active = well fitted curve in the direction sought with a large enough effect; inconclusive = small, poorly fitted or top-dose-only effect, or another doubt; inactive = no such curve, though single readings can be large; an effect the other way counts as inactive or inconclusive.

SMILES | TGFb inhibitor | TDP1 cell CPT | IL1B secr inh | TDP1 cell noCPT | TDP1 block | HepG2 tox
CCOc1cc(NC(=O)c2cnccn2)c(OCC)cc1NC(=O)c1cccc(F)c1 | . | . | . | . | 0.0% | .
CCOC(=O)[C@]12CCCC=C1N(Cc1ccc3c(c1)OCO3)C(=O)[C@H](CC(=O)N1CCC(c3ccccc3)CC1)C2 | . | 18.4µM* | -76.4* | 20.6µM* | . | .
Cn1c(O)c(C2=c3ccccc3=NC2=O)sc1=Nc1ccc(Cl)cc1 | 0.9% | 23.1µM* | 16.3 | ? | 2.6% | -2.1%
NC(=S)NN=Cc1nccc2c(C(F)(F)F)cccc12 | ? | 0.517µM* | 126.5 | 0.731µM* | . | -39.1%
COc1cccc(CNC(=O)c2c(OC)cc(=O)n3c2CCN(C(=O)c2ccc(C)nc2)CC3)c1 | . | 8.2% | . | 6.2% | . | .
Cc1c(/C=N/NC(=O)COc2ccccc2[N+](=O)[O-])c2ccccc2n1C | ? | ? | 44.6 | ? | 0.0% | -21.4%
COc1ccc(-n2c(=O)c(-c3ccc(Cl)cc3)nc3cnc(N(C)C)nc32)cc1 | . | -20.2% | . | -2.1% | . | .
O=C(NC(=S)Nc1ccccc1N1CCOCC1)c1ccc(-c2cc(Cl)ccc2Cl)o1 | -0.9% | ? | 12.8 | 23.1µM* | 1.8% | 3.0%
O=C(Nc1cccc(C(=O)O)c1)/C(=C\c1ccccc1)NC(=O)c1ccco1 | 1.6% | -0.1% | 6.5 | -0.6% | . | 7.0%
O=C(NCc1cnn(-c2ccc(F)cc2)c1)C1CCC(=O)N(C2CC2)C1 (stereo unspecified) | ? | -9.0% | 7.4 | -19.8% | -1.9% | -19.9%
O=c1cc[nH]c2c1ccc1cccnc12 | -3.3% | ? | 15.0 | ? | 0.4% | -9.2%
C(=C\c1ccccc1)/C=N/Nc1nc2ccccc2[nH]1 | ? | 7.31µM* | 54.2 | 7.31µM* | 11.0% | -38.2%
O=S(=O)(c1cc(Cl)ccc1Cl)N1CCN(c2ccccn2)CC1 | -2.1% | 9.8% | 19.4 | 4.0% | . | -6.8%
CCOC(=O)c1csc(Nc2nc3ccc(F)cc3s2)n1 | -9.6% | 20.6µM* | 110.0 | 9.2µM* | 9.8% | -40.5%
O=C(CSCC(=O)c1ccc([N+](=O)[O-])cc1)c1ccc([N+](=O)[O-])cc1 | ? | 20.6µM* | 9.0 | ? | . | -58.0%
COc1cc(OC)cc(C2=NCCN2)c1 | -1.1% | 20.1% | -5.6 | -8.8% | 3.7% | 2.0%
COc1ccc(NC(=O)CN2CCC(NC(=O)C3CCCCC3)CC2)c([N+](=O)[O-])c1 | -3.7% | 0.2% | 1.4 | -1.5% | 4.8% | 7.2%
CC12CCC(=O)N1C(C(=O)NNC(=O)COc1ccccc1F)CS2 (stereo unspecified) | -0.8% | -6.6% | -5.9 | ? | -5.1% | -0.6%
C=CCN1C(=O)c2ccc(C(=O)N(C)CC(=O)Nc3ccc(Br)cc3C)cc2C1=O | 2.9% | 19.9% | 0.4 | -1.8% | 7.7%[0.505 µM] | 8.6%
COC(=O)c1cn[nH]c1NC(=S)Nc1ccc(Cl)c(Cl)c1 | -21.0% | ? | 19.1 | 25.1µM* | 1.8% | -26.1%
COc1ccc(S(=O)(=O)N2CCOC2CNC(=O)C(=O)NCCN2CCOCC2)cc1 (stereo unspecified) | 1.2% | 1.7% | -2.3 | -7.1% | 3.0% | -6.2%
C/C(Cn1nnc([N+](=O)[O-])n1)=N\NC(=O)c1ccc(O)cc1O | ? | ? | 4.0 | ? | 8.0% | -31.9%
Cn1sc2ccccc2c1=O | ? | 2.31µM* | -100.4* | 1.64µM* | . | -110.5%
O=S(=O)(c1cccc2c(I)cccc12)N1CCCNCC1 | . | 13µM* | . | 8.2µM* | 8.5%[56.1 µM] | .
COc1cc2c(cc1OC)C(COc1ccc(C(C)C)cc1)N(C(=O)c1ccc(S(=O)(=O)N3CCCC3)cc1)CC2 (stereo unspecified) | 6.2% | ? | . | 20.6µM* | 7.8% | -1.7%
SMILES | TGFb inhibitor | TDP1 cell CPT | IL1B secr inh | TDP1 cell noCPT | TDP1 block | HepG2 tox
Cc1cc(N2CCC(C)CC2)nc2ccc(NC(=O)/C=C/c3cccc(Cl)c3)cc12 | -2.0% | 6.51µM* | . | 4.11µM* | 5.9% | -15.5%
CC(C)(C)c1nnc2sc(SCC(=O)c3ccc4c(c3)OCCO4)nn2c1=O | -0.1% | ? | ? | ? | 4.9% | 0.4%
O=C(Nc1ccc(CN2CCS(=O)(=O)CC2)cc1)c1ccc(C(F)(F)F)cc1 | -13.0% | ? | -19.8 | 20.6µM* | 0.0% | 1.3%
CCN(c1cccc(C)c1)C(CNS(=O)(=O)c1ccccc1)c1ccccc1 (stereo unspecified) | ? | ? | . | ? | 7.6% | -55.9%
CCOc1ccc(-c2nonc2NC(=O)c2oc3ccc(Cl)cc3c2C)cc1 | ? | 0.92µM* | . | 0.92µM* | -2.3% | 4.5%
CCOC(=O)c1cnc(-n2nc(C)cc2C)nc1NC | ? | ? | -14.0 | ? | 7.4% | 0.9%
COc1ccccc1C(=O)Nc1ccc(C(=O)OCc2cc(=O)n3ccsc3n2)cc1 | -2.6% | -11.1% | . | -13.3% | -13.8% | -26.1%
COc1ccc(C(=O)/C=C/C(=O)N(CC(=O)NC2CCCCC2)Cc2ccccc2OC)c(O)c1 | ? | 1.64µM* | -100.4* | 2.06µM* | 1.2% | -13.2%
C[C@@H]1CN([C@@H](C)CO)C(=O)c2cc(NS(C)(=O)=O)ccc2O[C@H]1CN(C)Cc1ccc(Oc2ccccc2)cc1 | ? | ? | ? | ? | 1.6% | -12.4%
CC(=O)Nc1ccc(S(=O)(=O)Nc2nnc(C(C)C)s2)cc1 | -19.7% | 11.7% | 3.7 | -4.5% | 4.0% | -19.9%
CCOC(=O)N1CCC(NC(=O)c2ccc3c(c2)sc2nc(-c4ccccc4)cn23)CC1 | -24.3% | 14.6µM* | -15.4 | 9.2µM* | 2.0% | -34.7%
Cc1cc(NC(=O)CSc2nccn2-c2cccc(Cl)c2)no1 | ? | -7.4% | 6.4 | -28.7% | 8.4% | -4.6%
FC(F)(F)c1cc(Cc2nc3ccccc3n2C(CCc2ccccc2)c2nc3ccccc3[nH]2)cc(C(F)(F)F)c1 (stereo unspecified) | . | 7.31µM* | 4.9 | 7.31µM* | . | .

High-throughput results: PubChem, National Center for Advancing Translational Sciences (NCATS)
